# Among all 400,000 compounds or so, about 2,100 (0.53%) were called active. Not shown: some 14% with an inconclusive outcome. How the calls were made is not given here. This excerpt belongs to a sample that is enriched for actives.
# Target: Ataxin-2 (Homo sapiens) (UniProt Q99700)
# Experiment: qHTS for Inhibitors of ATXN expression.
# Type: functional
# Sequence of Ataxin-2 (Homo sapiens) (Q99700 whole entry): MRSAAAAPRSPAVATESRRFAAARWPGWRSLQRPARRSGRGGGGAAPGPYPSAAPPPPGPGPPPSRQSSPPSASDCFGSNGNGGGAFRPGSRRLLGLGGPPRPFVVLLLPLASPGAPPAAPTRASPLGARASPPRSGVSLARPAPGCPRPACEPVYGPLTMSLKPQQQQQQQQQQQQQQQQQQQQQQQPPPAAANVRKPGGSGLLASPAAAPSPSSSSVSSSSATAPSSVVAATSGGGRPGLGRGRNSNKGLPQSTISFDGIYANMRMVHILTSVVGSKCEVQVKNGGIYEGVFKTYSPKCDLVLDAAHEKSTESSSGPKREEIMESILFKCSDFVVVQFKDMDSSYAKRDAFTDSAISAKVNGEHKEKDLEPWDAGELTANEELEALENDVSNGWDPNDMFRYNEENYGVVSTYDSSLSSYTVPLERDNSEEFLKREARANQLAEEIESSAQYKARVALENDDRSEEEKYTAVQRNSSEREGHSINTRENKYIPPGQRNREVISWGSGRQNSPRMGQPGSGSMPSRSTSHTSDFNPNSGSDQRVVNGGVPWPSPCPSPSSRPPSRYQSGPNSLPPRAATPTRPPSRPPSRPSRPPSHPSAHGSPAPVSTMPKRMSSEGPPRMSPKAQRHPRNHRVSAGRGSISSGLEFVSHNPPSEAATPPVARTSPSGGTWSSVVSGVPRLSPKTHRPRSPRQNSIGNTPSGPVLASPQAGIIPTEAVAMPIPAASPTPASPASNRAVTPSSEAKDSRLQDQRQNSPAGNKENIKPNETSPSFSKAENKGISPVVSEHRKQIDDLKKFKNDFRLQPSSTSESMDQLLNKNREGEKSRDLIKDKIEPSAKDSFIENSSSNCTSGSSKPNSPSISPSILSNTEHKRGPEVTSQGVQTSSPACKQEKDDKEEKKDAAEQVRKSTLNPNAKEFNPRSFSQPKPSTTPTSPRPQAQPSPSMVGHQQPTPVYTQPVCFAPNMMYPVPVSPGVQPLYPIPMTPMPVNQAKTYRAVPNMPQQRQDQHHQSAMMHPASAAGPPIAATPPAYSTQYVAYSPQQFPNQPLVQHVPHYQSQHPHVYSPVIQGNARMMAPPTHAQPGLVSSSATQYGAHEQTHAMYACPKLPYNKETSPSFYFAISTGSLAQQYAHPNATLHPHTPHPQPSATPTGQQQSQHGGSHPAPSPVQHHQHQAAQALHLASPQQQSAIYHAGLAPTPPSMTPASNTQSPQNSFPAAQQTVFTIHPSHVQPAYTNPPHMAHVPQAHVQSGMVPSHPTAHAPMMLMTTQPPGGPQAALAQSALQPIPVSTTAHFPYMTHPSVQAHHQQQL
row,Structure (SMILES),Potency
1,Cc1[nH]c2ccccc2c1/C=C/c1nc2ccccc2c(=O)n1CCO,inactive
2,COc1cccc(NC(=O)CSc2nc3ccc(NC(=O)c4ccco4)cc3s2)c1,35.5 µM (active)
3,CCN(CC)CCN(C(=O)CCS(=O)(=O)c1ccccc1)c1nc2c(C)cc(C)cc2s1,44.7 µM (active)
4,Cc1ccc(C(=O)O)cc1N1C(=O)c2cccc3c([N+](=O)[O-])ccc(c23)C1=O,inactive
5,CCOc1ccccc1N(CC(=O)NCCSc1ccccn1)S(=O)(=O)c1ccccc1,inactive
6,Nc1c(S(=O)(=O)c2ccccc2)c2nc3ccccc3nc2n1/N=C/c1cccc(O)c1,39.8 µM (active)
7,N#Cc1cc([N+](=O)[O-])c(-n2nnc3ccccc32)c([N+](=O)[O-])c1,22.4 µM (active)
8,CCCCN(C)S(=O)(=O)c1ccc(C(=O)Nc2sc3c(c2C(N)=O)CC(C)(C)NC3(C)C)cc1,inactive
9,O=C(NCCO)/C(=C\c1ccco1)NC(=O)c1cccs1,inactive
10,COc1ccc(OC)c(C(=O)NC2CCCc3c2cnn3-c2cc(C)cc(C)c2)c1 (configuration not stated),inactive
11,CN1CCc2c(sc3c2C(=O)NC(c2ccc(-c4cccc(Cl)c4)o2)N3)C1 (configuration not stated),inactive
12,COCCCn1c(C(=O)N2CC(C)OC(C)C2)cc2c(=O)n3ccccc3nc21 (configuration not stated),inactive
13,COc1ccc(C(=O)CC2(O)C(=O)N(Cc3cccc(C(F)(F)F)c3)c3ccccc32)cc1 (configuration not stated),39.8 µM (active)
14,COc1cccc(C(c2nnnn2C2CCCC2)N2CCN(C/C=C/c3ccccc3)CC2)c1OC (configuration not stated),17.8 µM (active)
15,CCOC(O)=C(C(C)=N)C1CC(=O)NC1=O (configuration not stated),inactive
16,Cc1cccc(NC(=O)c2nc(S(=O)(=O)Cc3ccccc3)ncc2Cl)c1,35.5 µM (active)
17,Cc1ccc2oc(Nc3nc(C)c(C)c(C)n3)nc2c1,inactive
18,COC(=O)c1c(NC(=S)NC(=O)c2ccco2)sc2c1CCCC2,inactive
19,O=C(Cn1ccc([N+](=O)[O-])n1)NCc1ccccc1,inactive
20,Cc1ccc(CSc2nc3ccccc3c(=O)n2C)cc1,inactive
21,CCCc1cc(=O)oc2cc(OCC(=O)NCCN3CCOCC3)c(Cl)cc12,inactive
22,Cc1cc(C)c(S(=O)(=O)Nc2cccc(C(=O)O)c2)cc1S(=O)(=O)Nc1cccc(C(=O)O)c1,inactive
23,N#Cc1c(N2CCCCC2)nc(N)c2c(N)nc3c(c12)CC(CCl)O3 (configuration not stated),inactive
24,COc1ccc(NC(=O)CSc2n[nH]c(C(C)C)n2)c([N+](=O)[O-])c1,inactive
25,Cc1cc(C)c2ccc(N)nc2c1O,39.8 µM (active)
26,COc1ccc(C2=NS(=O)(=O)N(C)C(C(=O)NC3CCCC3)=C2)cc1,inactive

row,Structure (SMILES),Potency
1,N#CC(c1nc2ccccc2nc1N1CCOCC1)S(=O)(=O)c1ccccc1 (configuration not stated),inactive
2,CCN(CC(=O)NCc1cccs1)C(=O)/C=C/c1ccc(F)cc1,inactive
3,O=C1c2[nH]nc(-c3ccc(Br)cc3)c2C(c2cccc(O)c2)N1c1ccc(Cl)cc1 (configuration not stated),28.2 µM (active)
4,Cc1nc(N2N=C(c3ccc(Cl)cc3)CC2c2ccco2)sc1C(=O)N(C)C (configuration not stated),inactive
5,O=C(CCCN1C(=O)c2cccnc2C1=O)Nc1ccccc1F,inactive
6,CSCCC(NC(=O)COc1ccccc1)C(=O)N(C)Cc1c(F)cccc1Cl (configuration not stated),inactive
7,CC1=CC(=Cc2sc3ccccc3[n+]2C)C=C(C)N1CC1CCCO1 (configuration not stated),inactive
8,CC(OC(=O)c1ccc(-n2cnnn2)cc1)C(=O)Nc1ccccc1[N+](=O)[O-] (configuration not stated),inactive
9,COc1ccc(OC)c(S(=O)(=O)N2CCN(c3ccccc3)CC2)c1,inactive
10,COc1cc(/C=C2/CCC/C(=C\c3cc(O)c(OC)c(Cl)c3)C2=O)cc(Cl)c1O,39.8 µM (active)
11,Cc1ccc(S(=O)(=O)N(CC(O)Cn2c3ccccc3c3ccccc32)c2cccc(C(=O)NCCO)c2)cc1 (configuration not stated),35.5 µM (active)
12,CCCCNc1c(N)n(CC(C)C)c(=O)[nH]c1=O,inactive
13,CC(C)CN(CC(C)C)C(=O)c1cc2c(=O)n3ccccc3nc2s1,inactive
14,CCC1CCCCN1CCCNC(=O)c1[nH]c2ccccc2c1Sc1ccc(Cl)cc1 (configuration not stated),39.8 µM (active)
15,NC(Cc1ccc(Cl)cc1)c1csc(Nc2cc(Oc3ccccc3)ncn2)n1 (configuration not stated),35.5 µM (active)
16,COc1ccc(C(=O)N[C@H](C(=O)Nc2nc3ccccc3[nH]2)C(C)C)cc1,inactive
17,COc1ccc(-c2csc(NC(=O)CSc3n[nH]c(N)n3)n2)cc1,inactive
18,CCN1C(N(C)CCc2c[nH]c3ccccc23)=N[C@@H](c2cccc(C(F)(F)F)c2)C(C(=O)OC)=C1C,31.6 µM (active)
19,CC(C)c1ccc(/C=C(\NC(=O)c2ccccc2)C(=O)NCCCn2ccnc2)cc1,inactive
20,C=CCNC(=S)Nc1cccc(NC(=S)NCC=C)c1,inactive
21,CCOC(=O)c1c(NC(=O)c2nn(C)cc2[N+](=O)[O-])sc(C)c1C,inactive
22,CCc1nc2ccc(C(=O)Nc3nnc(C)s3)cc2nc1CC,inactive
23,CN(C)CCCN1C(=O)c2cccc3c([N+](=O)[O-])ccc(c23)C1=O,inactive
24,CCOc1ccc2nc(NCCNC(=O)c3cc(OC)c(OC)c(OC)c3)c(C#N)cc2c1,inactive
25,C#CCn1/c(=N/C(=O)CSC(C)=O)sc2cc(F)ccc21,6.7 µM (active)
26,O=C(C[C@H]1C[C@H](C(=O)N2CCOCC2)[C@@]2(CCC3CCCC3)c3[nH]c4ccc(Cl)cc4c3CCN2C1=O)NCCCn1ccnc1,28.2 µM (active)

row,Structure (SMILES),Potency
1,O=C1CSC(c2cccc([N+](=O)[O-])c2)N1C1CC2CCC1C2 (configuration not stated),inactive
2,O=C(O/N=C1\CCS(=O)(=O)c2sccc21)c1ccccc1,inactive
3,CN(C)c1ccc(/C=c2\c3cc([N+](=O)[O-])ccc3n3c2cc(-c2ccccc2)[n+]3C)cc1,31.6 µM (active)
4,O=C(Nc1cccc(Cl)c1)NC1CC2CCC(C1)N2Cc1ccco1 (configuration not stated),inactive
5,CC(C)CC(=O)NC(=S)Nc1nc(-c2ccc(Cl)cc2)cs1,inactive
6,Cc1ccc(O)c(-c2cc(-c3ccccc3[N+](=O)[O-])[nH]n2)c1,8.91 µM (active)
7,COc1cc(/C=C/C(=O)O)ccc1OS(=O)(=O)c1cc(C)ccc1C,inactive
8,CNC(=O)CSc1nc2ccccc2c(=O)n1C1CCCCC1,inactive
9,CCOc1cc(/C=C/C(=O)Nc2ccc(C(=O)NCCN(CC)CC)cc2)ccc1OCC(C)C,22.4 µM (active)
10,O=C(Nc1ccccc1)Nc1sccc1-c1nc2ccccc2s1,inactive
11,Fc1ccc2cnc(-c3ccccc3)c(-c3cc(C(F)(F)F)cc(C(F)(F)F)c3)c2c1,35.5 µM (active)
12,OCCCNc1nc(-c2ccccc2)c2cc(Cl)ccc2n1,inactive
13,O=C(CCn1nnc2ccccc21)N/N=C\Cc1ccccc1,inactive
14,COc1ccc(-c2ccc(/C=N/NC(=O)c3cccnc3)o2)c([N+](=O)[O-])c1,inactive
15,Oc1ccc(C2C=C(c3ccc(F)cc3)Nc3ncnn32)cc1 (configuration not stated),inactive
16,O=C(OCc1nc2ccccc2s1)c1ccccc1O,inactive
17,C=C(C(=O)c1ccccc1)C(C)CC(=O)c1ccccc1 (configuration not stated),15.8 µM (active)
18,COc1ccc2nc(-c3ccccc3)cc(C(=O)OCC(=O)N3CC(C)OC(C)C3)c2c1 (configuration not stated),inactive
19,COc1ccc(-c2cc(Cl)cc3c(=O)c4ccccc4n(C)c23)cc1F,inactive
20,COc1ccc(Cl)cc1C(=O)Nc1ccc2nc(Nc3cccc(Cl)c3)cc(C)c2c1,inactive
21,COc1ccccc1C1=NC(c2ccccc2)CN1c1ccccc1 (configuration not stated),inactive
22,O=C(CCl)Nc1cccc(Oc2ccccc2)c1,8.44 µM (active)
23,C/C(=N\NC(=O)c1ccc(Br)cc1)C1C(=O)c2ccccc2C1=O,35.5 µM (active)
24,CCOC(=O)c1cnc(-c2ccccc2O)nc1Cl,inactive
25,Cc1ccc(C(=O)NCc2ccc3c(c2)OCO3)cc1N1CCCC1=O,inactive
26,CC(C)c1ccc2[nH]c3c(c2c1)CCC/C3=N\NC(=O)c1ccncc1,inactive

row,Structure (SMILES),Potency
1,CSCC(=O)Nc1cc(C)on1,inactive
2,c1ccc(C2=NN(c3ccccc3)CC2)cc1,inactive
3,O=C(Cc1csc(Nc2nc(S)nc3ccccc23)n1)NCCCN1CCN(c2cccc(Cl)c2)CC1,inactive
4,CC(=O)N1Cc2cc(C(=O)NCc3cccc(F)c3)nc(-c3cccc(C4=CCCCC4)c3)c2[C@H]1CCO,35.5 µM (active)
5,c1cc2c3c(cccc3c1)C(N1CCOCC1)=N2,inactive
6,Cc1ccc(/C=N/N2C(=O)c3ccccc3NC2c2ccc(C)cc2)cc1 (configuration not stated),inactive
7,CCOC(=O)C(CC)Sc1ccc2nnc(-c3cccnc3)n2n1 (configuration not stated),inactive
8,O=C(Oc1cc2oc(=O)cc(-c3ccccc3)c2cc1Cl)C1CCCCC1,inactive
9,CCO/C(O)=C1\C(C)=Nc2sc(C(=O)c3ccc(C)cc3)c(N)c2C1c1ccc(C(=O)OC)cc1 (configuration not stated),inactive
10,CC(C)=CCC/C(C)=C/CNC(=O)CC1C[C@H](C(=O)N2CCOCC2)[C@@]2(C)c3[nH]c4ccccc4c3CCN2C1=O (some centres not stated),31.6 µM (active)
11,CCOC(=O)N(C)c1c(CC)nc2c(OCc3ccc(Cl)cc3)cccn12,20 µM (active)
12,C=CCn1c(SCC(=O)NC2CCCCC2)nc2ccccc2c1=O,inactive
13,COc1ccc(-c2cc(=O)oc3c(C)c(O)c(CN(C)C)cc23)cc1,inactive
14,NC(=O)c1cc(S(=O)(=O)N2CCCCC2)cs1,inactive
15,CCN(CC)Cc1c(O)ccc2cc(-c3nc4ccccc4n3C)c(=O)oc12,inactive
16,Cc1cccc(C(=O)N2CCC(=O)N([C@H](COCc3ccc(Cl)cc3)Cc3ccccc3)CC2)c1,39.8 µM (active)
17,Cc1nc(=O)c(-c2ccccc2)c(C)n1-c1ccccc1Cl,inactive
18,O=C(CCCCC(=O)NN=Cc1ccc(Cl)cc1)NN=Cc1ccc(Cl)cc1,39.8 µM (active)
19,O=C(Cc1nc2ccccc2[nH]1)c1ccc(Cl)cc1,inactive
20,CCOc1ccc2nc(NCCN=C(S)NCCCN(C)C)c(C#N)cc2c1,inactive
21,COc1ccc(CCNC(=O)CCCn2c(=O)c3ccccc3n(Cc3cccc(Cl)c3)c2=O)cc1OC,39.8 µM (active)
22,CCN(CC)C(=O)C1=C(C)N(Cc2ccc(C(C)(C)C)cc2)C(=O)C(CC(=O)NCCCCc2ccccc2)C1 (configuration not stated),35.5 µM (active)
23,CCOC(=O)N1CCN(S(=O)(=O)c2c(C)nc3scc(C)n3c2=O)CC1,inactive
24,CC(Nc1nc(-c2ccc(F)cc2)cs1)c1nc2cc(C(F)(F)F)ccc2n1CCCO (configuration not stated),22.4 µM (active)

# Reference: ChEMBL document CHEMBL1201862, “PubChem BioAssay data set” (2004)
